The panel holds about 79,000 compounds, 15% with a hit somewhere; the sample as a whole holds those more often. Calls of active or inactive are those of the source. Rule as the data show it: active = growth inhibition above about 70%; inactive = the rest.
How the values were obtained:
[1] = NCI Yeast Anticancer Drug Screen. Data for the rad52 strain (AID 147);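 also: 0% = growth of vehicle-treated control cultures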; conditions: S. cerevisiae rad52 mutant growth inhibition, stronger effect = higher value
In short: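 Inhibition of yeast growth, referenced to vehicle controls, was the measured output for a strain with defective DNA damage repair.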

[2] = NCI Yeast Anticancer Drug Screen. Data for the wt1 strain (AID 149);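 also: 0% = growth of vehicle-treated wt1 cultures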; conditions: S. cerevisiae wt1 strain (SPY 50644) growth inhibition, stronger effect = higher value
In short: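 The wt1 strain was treated with compounds, and growth was compared with vehicle-treated cultures to give inhibition.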

[3] = NCI Yeast Anticancer Drug Screen. Data for the rad50EPP+ strain (AID 151);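 also: 0% = growth of vehicle-treated control cultures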; conditions: S. cerevisiae rad50 mutant strain, stronger effect = higher value
In short: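 Genetically defined yeast (rad50EPP+, DNA damage repair alteration) is grown with compound, and inhibition of growth is expressed relative to vehicle-treated controls.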

[4] = NCI Yeast Anticancer Drug Screen. Data for the mgt1 strain (AID 153); conditions: S. cerevisiae mgt1 mutant growth inhibition, stronger effect = higher value
In short: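 In the mgt1 strain, test compounds were added and growth inhibition was determined relative to vehicle-treated controls.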

[5] = NCI Yeast Anticancer Drug Screen. Data for the rad50 strain (AID 155);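 also: 0% = growth of vehicle-only cultures of the same strain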; conditions: S. cerevisiae rad50 strain growth inhibition, stronger effect = higher value
In short: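 Cells are treated with compound, grown, and their growth is then scored against vehicle-only cultures of the same repair-deficient yeast strain.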

[6] = NCI Yeast Anticancer Drug Screen. Data for the mec2-1 strain (AID 157); conditions: S. cerevisiae mec2-1 strain, stronger effect = higher value
In short: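 Each compound was tested on mec2-1 yeast, a strain altered in DNA damage repair or cell cycle control. Growth inhibition is reported relative to vehicle.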

[7] = NCI Yeast Anticancer Drug Screen. Data for the rad14 strain (AID 159);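 also: 0% = growth of vehicle-treated control cultures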; conditions: S. cerevisiae rad14 strain growth inhibition, stronger effect = higher value
In short: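 Readout: yeast growth inhibition, referenced to vehicle-only cultures. Strain bears a defined alteration in DNA damage repair.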

[8] = NCI Yeast Anticancer Drug Screen. Data for the sgs1 mgt1 strain (AID 161);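 also: 0% = growth of cultures given vehicle only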; conditions: S. cerevisiae sgs1 mgt1 strain, stronger effect = higher value
In short: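 Read-out: growth inhibition vs vehicle controls. Cells: mutant yeast strain deficient in DNA damage repair.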

[9] = NCI Yeast Anticancer Drug Screen. Data for the CLN2oe strain (AID 163);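 also: 0% = growth of vehicle-only control cultures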; conditions: S. cerevisiae CLN2oe strain, stronger effect = higher value
In short: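 First, the altered yeast strain was treated with each compound; second, its growth was measured; finally, inhibition was derived by comparison with vehicle controls.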

[10] = NCI Yeast Anticancer Drug Screen. Data for the cln2 rad14 strain (AID 165);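 also: 0% = growth equal to vehicle treated cultures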; conditions: S. cerevisiae cln2 rad14 strain, stronger effect = higher value
In short: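 Test compounds were added to cln2 rad14 yeast cultures; inhibition of growth was then determined by comparison with vehicle treatment.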

[11] = NCI Yeast Anticancer Drug Screen. Data for the bub3 strain (AID 167); conditions: S. cerevisiae bub3 mutant strain, stronger effect = higher value
In short: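 Part of a panel of yeast mutants defective in DNA damage repair or cell cycle regulation. Each strain is grown with compound, and inhibition is calculated relative to solvent-treated cultures.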

[12] = NCI Yeast Anticancer Drug Screen. Data for the wt2 strain (AID 169);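 also: 0% = growth of vehicle-treated yeast cultures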; conditions: S. cerevisiae wt2 strain growth inhibition, stronger effect = higher value
In short: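 The panel's yeast strains carry defined changes in DNA repair or cell cycle genes. Each strain is grown with compound, and growth loss is scored relative to vehicle.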

[13] = NCI Yeast Anticancer Drug Screen. Data for the mlh1 strain (AID 171);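 also: 0% = growth of vehicle-treated control cultures of the same strain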; conditions: S. cerevisiae mlh1 strain growth inhibition, stronger effect = higher value
In short: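 Inhibition values reflect reduced yeast growth in the presence of compound, referenced to vehicle controls, using a strain chosen for its alteration in DNA repair or cell cycle control.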

[14] = NCI Yeast Anticancer Drug Screen. Data for the sgs1 strain (AID 173);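 also: 0% = growth of vehicle-only control cultures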; conditions: S. cerevisiae sgs1 mutant, stronger effect = higher value
In short: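 Vehicle-treated cultures served as reference for growth inhibition of a yeast strain altered in DNA damage repair or cell cycle control after compound exposure.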

[15] = NCI Yeast Anticancer Drug Screen. Data for the mlh1 rad18 strain (AID 175); conditions: S. cerevisiae mlh1 rad18 strain growth inhibition, stronger effect = higher value
In short: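 Inhibition values reflect reduced growth of mutant yeast versus vehicle-treated controls following compound exposure; the mutations affect DNA damage repair.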

[16] = NCI Yeast Anticancer Drug Screen. Data for the rad18 strain (AID 177); conditions: S. cerevisiae rad18 mutant growth inhibition, stronger effect = higher value
In short: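 Steps: expose repair-mutant yeast to compound; measure growth; express as inhibition relative to vehicle control.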

[17] = at 5.0 µM (retest, dose inferred, filed as 0.5)
[18] = at 50.0 µM (retest, dose inferred, filed as 5.0)

Measured: growth inhibition

CN1C(=O)C(CC(=O)O)NC1=S (stereo not drawn)
active: [14]; at 100.0 µM 70%
inactive: [1]; at 1.2 µM 0% | [1]; at 3.7 µM 0% | [1]; at 11.0 µM -1% | [1]; at 33.0 µM 6% | [1]; at 100.0 µM 22% | [2]; at 1.2 µM -2% | [2]; at 3.7 µM -2% | [2]; at 11.0 µM 1% | [2]; at 33.0 µM 3% | [2]; at 100.0 µM 11% | [3]; at 1.2 µM -1% | [3]; at 3.7 µM -3% | [3]; at 11.0 µM -2% | [3]; at 33.0 µM -10% | [3]; at 100.0 µM -5% | [4]; at 1.2 µM -3% | [4]; at 3.7 µM -2% | [4]; at 11.0 µM 1% | [4]; at 33.0 µM 21% | [4]; at 100.0 µM 27% | [5]; at 1.2 µM -1% | [5]; at 3.7 µM -2% | [5]; [17] 20% | [5]; at 11.0 µM 2% | [5]; at 33.0 µM 9% | [5]; [18] 14% | [5]; at 50.0 µM 61.9% | [5]; at 100.0 µM 25% | [6]; at 1.2 µM 1% | [6]; at 3.7 µM 3% | [6]; [17] 2% | [6]; at 11.0 µM 4% | [6]; at 33.0 µM 15% | [6]; [18] 27% | [6]; at 50.0 µM 33.9% | [6]; at 100.0 µM 47% | [7]; at 1.2 µM 0% | [7]; at 3.7 µM 0% | [7]; at 11.0 µM -1% | [7]; at 33.0 µM 16% | [7]; at 100.0 µM 39% | [8]; [17] -1% | [8]; [18] 17% | [8]; at 50.0 µM 58.2% | [9]; at 1.2 µM -3% | [9]; at 3.7 µM -3% | [9]; at 11.0 µM -1% | [9]; at 33.0 µM -2% | [9]; at 100.0 µM 2% | [10]; [17] -10% | [10]; [18] 12% | [10]; at 50.0 µM 2.1% | [11]; at 1.2 µM -4% | [11]; at 3.7 µM -7% | [11]; [17] -10% | [11]; at 11.0 µM -3% | [11]; at 33.0 µM 3% | [11]; [18] 2% | [11]; at 50.0 µM 65.8% | [11]; at 100.0 µM 43% | [12]; at 1.2 µM -2% | [12]; at 3.7 µM 0% | [12]; at 11.0 µM 3% | [12]; at 33.0 µM 7% | [12]; at 100.0 µM 20% | [13]; at 1.2 µM -2% | [13]; at 3.7 µM 0% | [13]; at 11.0 µM 4% | [13]; at 33.0 µM 11% | [13]; at 100.0 µM 46% | [14]; at 1.2 µM 0% | [14]; at 3.7 µM 5% | [14]; at 11.0 µM 9% | [14]; at 33.0 µM 24% | [15]; [17] -11% | [15]; [18] 62% | [15]; at 50.0 µM 25.7% | [16]; at 1.2 µM 1% | [16]; at 3.7 µM 0% | [16]; at 11.0 µM -9% | [16]; at 33.0 µM 15% | [16]; at 100.0 µM 45%

— PubChem BioAssay (NCI)
